Sfp inh – Sfp phosphopantetheinyl transferase inhibition; Potency, µM, without a hit: largest response in the series, negative = inhibition, most hits filed as inhibitors; Biochemical Sfp PPTase activity, qHTS; actives 3.5% (n = 310,000); Q9F4F7;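 note: the enzyme is Sfp with the accession as filed and its product quenches rhodamine fluorescence; 0% = enzyme reaction without inhibitor and -100% = no enzyme wells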
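Compounds were incubated with enzyme (final 15 nM) for 15 min at room temperature before substrate addition started the reaction. Fluorescence at 525 nm excitation, 598 nm emission was recorded immediately and after 30 minutes.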
G9a block – inhibitors of human histone lysine methyltransferase G9a; Q96KQ7; G9a H3K9 monomethylation, AlphaScreen, 2 h; Potency, µM (series often up to 102 µM), inactives show at the highest dose activity, negative = inhibition, most hits filed as inhibitors; actives 8.8% (n = 350,000); AID 504332; note: % is set by controls: 0 for no effect and ±100 for the full control effect; nearly all actives have a fitted effect of over 75% in size
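Compounds were preincubated with 20 nM G9a for 15 min, after which biotinylated H3K9 peptide (500 nM) and SAM (20 uM) started a 2 h room-temperature reaction. Monomethylated product was quantified by antibody-based AlphaScreen chemiluminescence.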
PLK1 PBD inh – inhibitors of human PLK1 polo-box domain binding | P53350 | Plk1 PBD binding of FITC phosphopeptide, fluorescence polarization | Potency, µM, for the others: max response, negative = inhibition, usual class: inhibitors | actives 2.8% (n = 360,000); note: series mostly up to about 57 µM; % is set by controls: 0 for no effect and ±100 for the full control effect; nearly all actives have a fitted effect of over 65% in size
Target sequence (P53350 whole entry, looked up, the tested form may be a part): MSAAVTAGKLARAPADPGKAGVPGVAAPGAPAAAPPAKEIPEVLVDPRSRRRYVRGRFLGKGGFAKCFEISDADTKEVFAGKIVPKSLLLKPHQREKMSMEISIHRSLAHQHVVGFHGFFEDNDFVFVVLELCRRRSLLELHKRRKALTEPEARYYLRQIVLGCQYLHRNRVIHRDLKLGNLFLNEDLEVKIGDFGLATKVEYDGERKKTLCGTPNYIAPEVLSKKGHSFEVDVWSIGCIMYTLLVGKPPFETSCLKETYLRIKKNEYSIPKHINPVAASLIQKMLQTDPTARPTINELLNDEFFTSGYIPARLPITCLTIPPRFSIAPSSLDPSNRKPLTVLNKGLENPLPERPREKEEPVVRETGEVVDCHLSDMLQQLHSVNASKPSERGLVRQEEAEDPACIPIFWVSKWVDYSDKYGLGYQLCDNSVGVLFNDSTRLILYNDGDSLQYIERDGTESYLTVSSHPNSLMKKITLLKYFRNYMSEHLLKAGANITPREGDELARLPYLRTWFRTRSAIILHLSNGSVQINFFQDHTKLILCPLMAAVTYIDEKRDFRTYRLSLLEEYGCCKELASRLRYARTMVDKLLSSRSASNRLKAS
JMJD2A Tudor inh – inhibitors of human JMJD2A Tudor domain; AlphaScreen JMJD2A-Tudor / H3K4me3 peptide binding; Potency, µM (doses to about 114 µM), without a hit: at the top dose activity change, negative = inhibition, most hits filed as inhibitors; actives 4.4% (n = 390,000); AID 504339; note: % is set by controls: 0 for no effect and ±100 for the full control effect; nearly all actives have a fitted effect of over 50% in size
BAZ2B block – inhibitors of human BAZ2B bromodomain; actives 4.4% (n = 360,000); AlphaScreen BAZ2B-H3K14Ac peptide displacement; AID 504333; Q9UIF8; Potency, µM (top dose mostly 114 µM), without a hit: top-dose activity change, negative = inhibition, actives largely listed as inhibitors; note: % is set by controls: 0 for no effect and ±100 for the full control effect; nearly all actives have a fitted effect of over 60% in size
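Compounds, titrated to a top concentration of 110 uM, were incubated 30 min at room temperature with preformed BAZ2B/acetyl-K14 H3 peptide complex (50 nM each). Proximity signal was measured by AlphaScreen after 20 min with beads.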
HP1b binding inh – HP1-beta chromodomain-methylated histone interaction inhibition. P83916. AlphaScreen HP1-beta / biotin-H3K9me3 peptide binding. Potency, µM (titrated, usually from 114 µM), without a hit: top-dose activity change, negative = inhibition, usual class: inhibitors. actives 0.56% (n = 390,000). AID 540317; note: nearly all actives have a fitted effect of over 70% in size
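AlphaScreen: HP1-beta (50 nM) preformed 30 min with biotin-H3(1-18)K9me3 peptide (50 nM) in PBS pH 7.4, 0.01% Tween-20. Compound added for 30 min at RT, then streptavidin donor/nickel chelate acceptor beads (10 ug/mL) for 30 min.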
The depositor's hits bear a star; [ ] = another dose, or the depositor's remark. Compounds with a hit are over-represented: about 12% of the library has one in this group of screens. Calls come from the whole dose curve; as a rule, active = well fitted curve in the direction sought with a large enough effect; inconclusive = small, poorly fitted or top-dose-only effect, or another doubt; inactive = no such curve, though single readings can be large; an effect the other way counts as inactive or inconclusive. Potency is the fitted concentration of half-maximal effect.

CN(C)/C=C1\C(=O)NN=C1c1ccccc1 was read as Sfp inh -0.5%, G9a block 50.1µM*, PLK1 PBD inh -0.9%, JMJD2A Tudor inh -3.3%, BAZ2B block -26.9% and HP1b binding inh 33.9%.
For O=C(Cn1cc(S(=O)(=O)N2CCCC2)c(S(=O)(=O)N2CCCC2)c1)Nc1ccccc1 the results were G9a block -7.9%[59 µM], JMJD2A Tudor inh -19.1%, BAZ2B block 7.4%[57.1 µM] and HP1b binding inh 3.5%.
For CCC(=O)/C=C1\Sc2ccc(OC)cc2N1CCO the results were Sfp inh -7.2%, G9a block -21.5%[59 µM], PLK1 PBD inh -8.6%, JMJD2A Tudor inh -13.2%, BAZ2B block 8.0% and HP1b binding inh 52.0%.
CC(C)=CCC[C@](C)(O)C1CC[C@]2(C)[C@@H]1CC[C@@H]1[C@@]3(C)CCC(=O)C(C)(C)[C@@H]3CC[C@]12C (stereo not given in full) was read as Sfp inh 1.5%.
`Cc1ccc(S(=O)(=O)/N=C2\C=C(NS(=O)(=O)c3ccccc3)C(=O)c3ccccc32)c(C)c1` gave PLK1 PBD inh 18.9µM*, JMJD2A Tudor inh 22.4µM* and HP1b binding inh 22.4µM*.
Screening COc1ccc(NC(=O)CCNC(=O)c2ccc([N+](=O)[O-])cc2)cc1S(=O)(=O)N1CCCCC1 returned G9a block inconclusive, PLK1 PBD inh -5.1%, JMJD2A Tudor inh -10.3%, BAZ2B block 0.7% and HP1b binding inh 7.4%.
COCC(=O)N/N=C/c1c(C)[nH]n(-c2ccccc2)c1=O was read as Sfp inh -13.9%, G9a block 8.6%, PLK1 PBD inh -11.1%, JMJD2A Tudor inh 79.4µM*, BAZ2B block 21.8% and HP1b binding inh 21.0%.
`O=C(CCCn1c(=O)c2cccn2c2ccc(F)cc21)NCCc1ccccc1` gave G9a block 8.8%[59 µM], JMJD2A Tudor inh -9.9%, BAZ2B block -20.6% and HP1b binding inh 21.4%.
Screening O=C(NC(=S)Nc1ccc2c(c1)OCCO2)c1ccccc1 returned Sfp inh -8.1%, G9a block 39.8µM*, PLK1 PBD inh -14.5%, JMJD2A Tudor inh inconclusive, BAZ2B block 44.7µM* and HP1b binding inh inconclusive.
For O=C(NCCS(=O)(=O)NC1CCCCC1)c1ccc2c(c1)OCO2 the results were G9a block 7.5%[0.501 µM], PLK1 PBD inh -0.7%, JMJD2A Tudor inh -10.3%, BAZ2B block -2.1% and HP1b binding inh 2.0%.
CCOc1ccc(NC(=O)C(C)NS(=O)(=O)c2ccc(NC(C)=O)cc2)cc1 (stereo not given) was read as Sfp inh 5.0%, G9a block inconclusive, PLK1 PBD inh 26.7µM*, JMJD2A Tudor inh -14.3% and HP1b binding inh 32.0%.
`Cc1c(C(=O)c2ccccc2)c2ccccn2c1CCc1ccccn1` gave Sfp inh -47.6%, G9a block 39.8µM*, PLK1 PBD inh 5.3%, JMJD2A Tudor inh -35.2%, BAZ2B block 70.8µM* and HP1b binding inh 17.5%.
OC(CNCCc1ccc(C(F)(F)F)cc1)COc1ccc2ccccc2c1 (stereo not given) was read as Sfp inh 17.8µM*, G9a block -43.5%[59 µM], PLK1 PBD inh -3.6%, JMJD2A Tudor inh -12.4%, BAZ2B block -18.4% and HP1b binding inh 29.2%.
`CCOC(=O)[C@]12CCCC=C1N(Cc1ccccc1)C(=O)[C@H](CC(=O)NCC13CC4CC(CC(C4)C1)C3)C2` gave PLK1 PBD inh -12.3%.
C=Cc1c(C)c2cc3[nH]c(cc4nc(cc5nc(cc1[nH]2)C(C)=C5CCC(=O)O)C(CCC(=O)O)=C4C)c(C)c3C=C was read as Sfp inh 0.5%, G9a block 4.7%[59 µM], PLK1 PBD inh 13.4µM*, JMJD2A Tudor inh 20µM*, BAZ2B block 39.8µM* and HP1b binding inh 193.3%.
`COc1ccccc1OCc1nc2ccccc2[nH]1` gave Sfp inh 4.4%, G9a block 14.2%[59 µM], PLK1 PBD inh 1.0%, JMJD2A Tudor inh -3.8%, BAZ2B block -6.0% and HP1b binding inh 23.7%.
`CC1(C)Cc2c(sc3nc(=S)[nH]c(N)c23)CO1` gave Sfp inh 25.1µM* and BAZ2B block -12.0%.
Screening CC1=NOC(=O)/C1=C\c1ccc(-c2ccc(Br)cc2)o1 returned Sfp inh 44.7µM*, G9a block 5.01µM*, PLK1 PBD inh 0.597µM*, JMJD2A Tudor inh inconclusive, BAZ2B block 11.2µM* and HP1b binding inh -22.7%.
For COc1ccc(NS(=O)(=O)c2cccc(C(=O)N/N=C/c3ccc4c(c3)OCCO4)c2)cc1 the results were Sfp inh 15.8µM*, G9a block 3.6%[59 µM], PLK1 PBD inh 6.4%, JMJD2A Tudor inh -19.4%, BAZ2B block -27.7% and HP1b binding inh 18.6%.
`Cn1c(CNC(=O)CNC(=O)Cc2ccc(Cl)cc2)cc(=O)n(C)c1=O` gave Sfp inh 6.0%, G9a block -2.9%, PLK1 PBD inh -11.5%, JMJD2A Tudor inh -19.3%, BAZ2B block -0.1% and HP1b binding inh 20.5%.
COc1ccc(C)cc1NC(=O)c1cc(S(=O)(=O)N2CCC(C)CC2)ccc1F was read as G9a block 8.5%[59 µM], JMJD2A Tudor inh -25.1%, BAZ2B block 1.8% and HP1b binding inh 22.6%.
Screening COc1ccc(Cl)cc1NS(=O)(=O)c1ccc(S(=O)(=O)N2CCCC2)cc1 returned Sfp inh -3.4%, G9a block 8.91µM*, PLK1 PBD inh -16.6%, JMJD2A Tudor inh -7.5%, BAZ2B block -7.5% and HP1b binding inh 28.1%.
For O=C(Cc1cccs1)NNC(=S)NC(=O)c1ccco1 the results were Sfp inh -3.1%, G9a block 11.2µM*, PLK1 PBD inh -19.2%, JMJD2A Tudor inh -8.6%, BAZ2B block 14.4% and HP1b binding inh 10.5%.
